Compounds with a hit are over-represented: about 2.5% of the library has one in this group of screens.
Cruzain inh Det: cruzain (T. cruzi) inhibition with detergent. P25779. purified cruzain, Z-FR-AMC fluorescence, 0.01% Triton. Potency, µM, inactives show max response, negative = inhibition, usual class: inhibitors. 200,000 tested, 0.43% active;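 note: plate controls were neutral wells for no effect and buffer without enzyme for full effect; nearly all actives have a fitted effect of over 40% in size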
Target sequence (P25779 123-467 limits assumed): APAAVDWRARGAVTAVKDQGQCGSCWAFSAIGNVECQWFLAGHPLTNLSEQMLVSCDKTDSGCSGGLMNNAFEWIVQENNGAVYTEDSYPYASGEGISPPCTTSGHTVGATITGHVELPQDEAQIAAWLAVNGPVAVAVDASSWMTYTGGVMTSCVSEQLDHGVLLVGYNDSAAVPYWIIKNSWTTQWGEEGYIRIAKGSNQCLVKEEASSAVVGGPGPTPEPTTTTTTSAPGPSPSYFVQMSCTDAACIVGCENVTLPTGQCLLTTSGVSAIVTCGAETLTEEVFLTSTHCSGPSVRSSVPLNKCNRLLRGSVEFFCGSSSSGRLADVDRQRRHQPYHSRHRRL
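Cysteine protease activity tested under reducing, mildly acidic conditions (100 mM sodium acetate pH 5.5, 5 mM DTT) plus 0.01% Triton X-100. Cruzain 1.5 nM; substrate Z-FR-AMC 2 uM; 15 min compound preincubation at room temperature.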
Cruzain noTriton: cruzain (T. cruzi) inhibition without detergent. purified cruzain, Z-FR-AMC fluorescence, no detergent. 200,000 tested, 2.3% active. Potency, µM, without a hit: max response, negative = inhibition, usual class: inhibitors. AID 1476;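 note: plate controls were enzyme without inhibitor for no effect and buffer without enzyme for full effect; nearly all actives have a fitted effect of over 40% in size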
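Detergent-free condition (0.00005% Triton X-100) in acetate buffer pH 5.5 with DTT. 1.5 nM enzyme and compound were pre-mixed 15 min, then 2 uM Z-FR-AMC substrate added; reaction progress from fluorescence change between first and third reads (60 s).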
The depositor's hits bear a star. Calls come from the whole dose curve; as a rule, active = well fitted curve in the direction sought with a large enough effect; inconclusive = small, poorly fitted or top-dose-only effect, or another doubt; inactive = no such curve, though single readings can be large; an effect the other way counts as inactive or inconclusive. Potency is the fitted concentration of half-maximal effect.

What do the screens show for `Cc1cccc(NC(=O)Cn2c(=O)n(Cc3ccc4c(c3)OCO4)c(=O)c3ccccc32)c1`?
Cruzain inh Det: -6%; Cruzain noTriton: 20µM*

Results for Cc1ccc(NC(=O)Cn2c(=O)n(Cc3nc(-c4ccccc4)no3)c(=O)c3cc4c(cc32)OCO4)cc1F ?
Cruzain inh Det: -3%; Cruzain noTriton: 13µM*

What do the screens show for `N#C/C(=C\c1c[nH]c2ccccc12)C(=O)Nc1ncc(Cc2ccc(Cl)cc2Cl)s1`?
Cruzain inh Det: -1%; Cruzain noTriton: 7.9µM*

Results for Cc1ccc(NC(=O)COC(=O)c2ccc3c(c2)C(=O)N(CCc2ccccc2)C3=O)c(C)c1 ?
Cruzain inh Det: -2%; Cruzain noTriton: 25µM*

What do the screens show for `Cc1ccc(N2C(=O)CS(=O)(=O)C23C(=O)N(C)c2ccccc23)cc1F` (configuration not stated)?
Cruzain inh Det: -2%; Cruzain noTriton: -25%

Results for O=C(CSc1nc(-c2cccs2)nc2cc(=O)[nH]n12)Nc1ccccc1Cl ?
Cruzain inh Det: -4%; Cruzain noTriton: 14%

How did CC(C)CCn1c(=O)c2sccc2n2c(CCCC(=O)Nc3ccc(F)c(Cl)c3)nnc12 do in these assays?
Cruzain inh Det: -1%; Cruzain noTriton: -11%

How did O=[N+]([O-])c1cc(-c2nc(-c3ccccc3)no2)ccc1NC1CCCCC1 do in these assays?
Cruzain inh Det: -4%; Cruzain noTriton: -7%

What do the screens show for `COc1ccc(C2=CSC(/N=C/c3ccc(F)cc3)=NN2)cc1`?
Cruzain inh Det: -4%; Cruzain noTriton: 13µM*

Results for CN1CCc2nc(SCC(=O)Nc3ccc(OC(F)(F)F)cc3)c(C#N)c(-c3cccs3)c2C1 ?
Cruzain inh Det: -5%; Cruzain noTriton: inconclusive

Results for COc1ccc(OCC(=O)Nc2nnc3n2CCS3)cc1 ?
Cruzain inh Det: 1%; Cruzain noTriton: -3%

How did COCCCNC(=O)c1[nH]c2cc(OC)ccc2c1Sc1ccc(C)cc1 do in these assays?
Cruzain inh Det: 1%; Cruzain noTriton: 26%

Results for CC(C)CCC(C)N=Cc1c(O)n(Cc2ccccc2)c(=O)c2ccccc12 (configuration not stated) ?
Cruzain inh Det: 0%; Cruzain noTriton: inconclusive

What do the screens show for `CC(C)COc1ccc(C(=O)Nc2onc3c2CCCC3)cc1`?
Cruzain inh Det: -1%; Cruzain noTriton: 5%

What do the screens show for `Cc1cc(C)n(-c2nc(C)nc(NCc3ccccc3)n2)n1`?
Cruzain inh Det: 4%; Cruzain noTriton: -4%

What do the screens show for `COc1ccc(-n2nc3c(c2NC(=O)C(=O)NCc2ccccc2)CSC3)cc1`?
Cruzain inh Det: -1%; Cruzain noTriton: 7.9µM*

How did CN1/C(=C\C=Nc2ccccc2)C(C)(C)c2ccccc21 do in these assays?
Cruzain inh Det: -4%; Cruzain noTriton: -1%

Results for Nc1c(C(=O)NCCc2ccccc2)nnn1CC(=O)Nc1ccc(Cl)cc1 ?
Cruzain inh Det: -1%; Cruzain noTriton: 25µM*

What do the screens show for `O=C(Cn1c(=O)n(Cc2ccco2)c(=O)c2c3c(sc21)CCCCC3)Nc1ccccc1`?
Cruzain inh Det: 28µM*; Cruzain noTriton: inconclusive

How did C[N+](C)(C)CCC(=O)c1cccc2ccccc12 do in these assays?
Cruzain inh Det: 14µM*; Cruzain noTriton: 10µM*

How did CC(C)(C)c1ccc(-c2nc(SCCCOc3ccccc3)n3[nH]c(=O)cc3n2)cc1 do in these assays?
Cruzain inh Det: -7%; Cruzain noTriton: 13µM*

What do the screens show for `O=C(CNC(=O)c1ccc(Br)cc1)NCCc1nc2ccccc2[nH]1`?
Cruzain inh Det: -9%; Cruzain noTriton: 8%

How did CC1=NN(c2ccccc2)C(=O)/C1=C\c1c(C)[nH]n(-c2ccccc2)c1=O do in these assays?
Cruzain inh Det: 1%; Cruzain noTriton: 2%

Results for Cc1ccccc1NC(=O)Cc1nnc(SCC(=O)c2ccc(Br)cc2)n1C ?
Cruzain inh Det: 3%; Cruzain noTriton: -7%

How did CCSc1nnc(NC(=O)c2ccccn2)s1 do in these assays?
Cruzain inh Det: -7%; Cruzain noTriton: 9%

How did CCCCSc1nnc(-c2ccc(C)cc2)c2ccccc12 do in these assays?
Cruzain inh Det: -3%; Cruzain noTriton: 14%

What do the screens show for `C1CCCNCC1`?
Cruzain inh Det: 11%; Cruzain noTriton: -9%

How did NS(=O)(=O)c1ccc(NC(=O)N2c3ccccc3Sc3ccccc32)cc1 do in these assays?
Cruzain inh Det: -2%; Cruzain noTriton: 1%

How did O=C(O)c1ccc(NS(=O)(=O)c2ccsc2C(=O)O)cc1 do in these assays?
Cruzain inh Det: -3%; Cruzain noTriton: -2%

How did Cc1cc(C)c(Cn2c3ccccc3c3cnn(CC(=O)NC4CCC(C)CC4)c(=O)c32)c(C)c1 (configuration not stated) do in these assays?
Cruzain inh Det: -2%; Cruzain noTriton: 2µM*

What do the screens show for `Cc1coc2c(C)c3oc(=O)c(CCC(=O)N4CCCCC4)c(C)c3cc12`?
Cruzain inh Det: -1%; Cruzain noTriton: 0%

Results for Cc1csc(NC(=O)CSc2nsc(SCC(=O)Nc3nc(C)cs3)c2C#N)n1 ?
Cruzain inh Det: -6%; Cruzain noTriton: inconclusive

How did Cc1cc(C)cc(C(=O)NC(=S)Nc2ccc(-c3cc4ccccc4oc3=O)cc2)c1 do in these assays?
Cruzain inh Det: -1%; Cruzain noTriton: 10µM*

How did O=C(Cc1sc(-c2ccccc2)nc1-c1ccccc1)Nc1ccc(Cl)cc1 do in these assays?
Cruzain inh Det: 6%; Cruzain noTriton: inconclusive

Results for NS(=O)(=O)C[C-]1C=C[CH]([Sb-]([Cl])([Cl])([Cl])([Cl])[Cl])C=C1.c1ccncc1 (configuration not stated) ?
Cruzain inh Det: 0%; Cruzain noTriton: 23%

What do the screens show for `CCOC(=O)c1c(-c2ccc(C)o2)csc1NC(=S)NC(=O)c1ccccc1Br`?
Cruzain inh Det: -3%; Cruzain noTriton: 32µM*

How did CN1/C(=C\C=N\NC(=O)c2ccc(O)cc2)C(C)(C)c2ccccc21 do in these assays?
Cruzain inh Det: inconclusive; Cruzain noTriton: 20µM*

How did Cc1cccc(CCNC(=O)c2nn(C)c3c2CSc2ccccc2-3)c1 do in these assays?
Cruzain inh Det: -5%; Cruzain noTriton: -3%

What do the screens show for `COc1cc2c(cc1NC(=S)NC(=O)/C=C/c1ccc(OC)c(OC)c1)oc1ccccc12`?
Cruzain inh Det: -3%; Cruzain noTriton: -25%

How did COc1cc(/C=N/NC(N)=O)cc(Br)c1OCc1ccc(C)cc1 do in these assays?
Cruzain inh Det: 6%; Cruzain noTriton: inconclusive

Results for COc1ccc(Cl)cc1NC(=O)Cn1cccc1 ?
Cruzain inh Det: 0%; Cruzain noTriton: 2%

Results for CCc1ccc2nc(N3CCN(C(=O)c4ccco4)CC3)sc2c1 ?
Cruzain inh Det: -5%; Cruzain noTriton: 11%

How did COc1cc2ccccc2cc1C(=O)Nc1ccc(Cl)c(-c2nc3ccccc3o2)c1 do in these assays?
Cruzain inh Det: -2%; Cruzain noTriton: 3.2µM*

Screening results from PubChem.
